Assay results as given in PubChem BioAssay (NCI).
This is part of a sample that, as a whole, favours compounds with a hit. Of some 79,000 tested, about 15% had one in any assay. Active and inactive are the calls of the source. Rule as the data show it: active = growth inhibition above about 70%; inactive = the rest.

Assays:
[1] = NCI Yeast Anticancer Drug Screen. Data for the rad52 strain (AID 147);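 also: 0% = growth of vehicle-treated control cultures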; conditions: S. cerevisiae rad52 mutant growth inhibition, active compounds read high
Outline: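 Read-out: growth inhibition versus vehicle-treated controls. Cells were a DNA repair-deficient yeast strain treated with compounds.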

[2] = NCI Yeast Anticancer Drug Screen. Data for the wt1 strain (AID 149);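 also: 0% = growth of vehicle-treated wt1 cultures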; conditions: S. cerevisiae wt1 strain (SPY 50644) growth inhibition, active compounds read high
Outline: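 Vehicle-normalised growth inhibition; strain wt1; compound exposure.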

[3] = NCI Yeast Anticancer Drug Screen. Data for the rad50EPP+ strain (AID 151);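 also: 0% = growth of vehicle-treated control cultures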; conditions: S. cerevisiae rad50 mutant strain, active compounds read high
Outline: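 Growth inhibition read against vehicle controls in rad50EPP+ yeast, a strain altered in DNA damage repair, after compound exposure.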

[4] = NCI Yeast Anticancer Drug Screen. Data for the mgt1 strain (AID 153); conditions: S. cerevisiae mgt1 mutant growth inhibition, active compounds read high
Outline: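 mgt1 yeast grown with test compound; read-out is growth inhibition versus vehicle-treated cultures.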

[5] = NCI Yeast Anticancer Drug Screen. Data for the rad50 strain (AID 155);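 also: 0% = growth of vehicle-only cultures of the same strain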; conditions: S. cerevisiae rad50 strain growth inhibition, active compounds read high
Outline: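 A DNA repair-deficient yeast mutant serves as the test organism; compound-induced growth inhibition is calculated against vehicle-treated cells.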

[6] = NCI Yeast Anticancer Drug Screen. Data for the mec2-1 strain (AID 157); conditions: S. cerevisiae mec2-1 strain, active compounds read high
Outline: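 Yeast mec2-1 mutant treated with compound. Readout: growth inhibition vs vehicle controls.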

[7] = NCI Yeast Anticancer Drug Screen. Data for the rad14 strain (AID 159);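 also: 0% = growth of vehicle-treated control cultures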; conditions: S. cerevisiae rad14 strain growth inhibition, active compounds read high
Outline: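 Vehicle-treated cultures served as the baseline for growth inhibition of a DNA repair-mutant yeast strain exposed to each compound.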

[8] = NCI Yeast Anticancer Drug Screen. Data for the sgs1 mgt1 strain (AID 161);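 also: 0% = growth of cultures given vehicle only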; conditions: S. cerevisiae sgs1 mgt1 strain, active compounds read high
Outline: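 Mutant yeast exposed to compound; growth scored against vehicle-only wells.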

[9] = NCI Yeast Anticancer Drug Screen. Data for the CLN2oe strain (AID 163);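 also: 0% = growth of vehicle-only control cultures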; conditions: S. cerevisiae CLN2oe strain, active compounds read high
Outline: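 Read-out: yeast growth inhibition, expressed relative to vehicle-only controls. The strain bears an engineered cell-cycle alteration.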

[10] = NCI Yeast Anticancer Drug Screen. Data for the cln2 rad14 strain (AID 165);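 also: 0% = growth equal to vehicle treated cultures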; conditions: S. cerevisiae cln2 rad14 strain, active compounds read high
Outline: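 cln2 rad14 yeast strain; compound exposure; growth inhibition read vs vehicle controls.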

[11] = NCI Yeast Anticancer Drug Screen. Data for the bub3 strain (AID 167); conditions: S. cerevisiae bub3 mutant strain, active compounds read high
Outline: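 Inhibition values come from growth of compound-treated mutant yeast normalised to vehicle-treated controls.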

[12] = NCI Yeast Anticancer Drug Screen. Data for the wt2 strain (AID 169);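 also: 0% = growth of vehicle-treated yeast cultures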; conditions: S. cerevisiae wt2 strain growth inhibition, active compounds read high
Outline: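 Read-out: growth inhibition versus vehicle-treated control cultures after compound exposure of the yeast strain.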

[13] = NCI Yeast Anticancer Drug Screen. Data for the mlh1 strain (AID 171);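 also: 0% = growth of vehicle-treated control cultures of the same strain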; conditions: S. cerevisiae mlh1 strain growth inhibition, active compounds read high
Outline: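 Read-out: growth inhibition versus vehicle controls. Strain: engineered yeast with a defined DNA repair or cell cycle defect, compound-treated.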

[14] = NCI Yeast Anticancer Drug Screen. Data for the sgs1 strain (AID 173);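 also: 0% = growth of vehicle-only control cultures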; conditions: S. cerevisiae sgs1 mutant, active compounds read high
Outline: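 Read-out: yeast growth inhibition relative to vehicle controls, following compound exposure of a strain with a defined DNA repair/cell cycle alteration.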

[15] = NCI Yeast Anticancer Drug Screen. Data for the mlh1 rad18 strain (AID 175); conditions: S. cerevisiae mlh1 rad18 strain growth inhibition, active compounds read high
Outline: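 Yeast w/ defined DNA-repair lesions; compound exposure; growth vs vehicle controls → % inhibition.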

[16] = NCI Yeast Anticancer Drug Screen. Data for the rad18 strain (AID 177); conditions: S. cerevisiae rad18 mutant growth inhibition, active compounds read high
Outline: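 Readout: growth inhibition vs vehicle controls. Cells: genetically altered yeast strain, DNA repair defect.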

[17] = at 5.0 µM (retest, dose inferred, filed as 0.5)
[18] = at 50.0 µM (retest, dose inferred, filed as 5.0)

Measured: growth inhibition

O=[N+]([O-])c1ccc2nc3ccccc3cc2c1
active: [1]; at 33.0 µM 74% | [1]; at 100.0 µM 96% | [2]; at 100.0 µM 81% | [3]; at 11.0 µM 85% | [3]; at 33.0 µM 90% | [3]; at 100.0 µM 96% | [4]; at 100.0 µM 86% | [5]; at 33.0 µM 89% | [5]; [18] 92% | [5]; at 50.0 µM 87% | [5]; at 100.0 µM 95% | [6]; [18] 85% | [6]; at 100.0 µM 84% | [7]; at 100.0 µM 91% | [8]; [18] 89% | [11]; [18] 91% | [11]; at 100.0 µM 94% | [12]; at 100.0 µM 89% | [13]; at 100.0 µM 96% | [14]; at 33.0 µM 80% | [14]; at 100.0 µM 97% | [15]; [18] 90% | [15]; at 50.0 µM 89.1% | [16]; at 33.0 µM 87% | [16]; at 100.0 µM 96%
inactive: [1]; at 1.2 µM 3% | [1]; at 3.7 µM 13% | [1]; at 11.0 µM 35% | [2]; at 1.2 µM -5% | [2]; at 3.7 µM -4% | [2]; at 11.0 µM -7% | [2]; at 33.0 µM 21% | [3]; at 1.2 µM 22% | [3]; at 3.7 µM 63% | [4]; at 1.2 µM -1% | [4]; at 3.7 µM -5% | [4]; at 11.0 µM -1% | [4]; at 33.0 µM 29% | [5]; at 1.2 µM 1% | [5]; at 3.7 µM 22% | [5]; [17] -16% | [5]; at 11.0 µM 59% | [6]; at 1.2 µM -2% | [6]; at 3.7 µM 1% | [6]; [17] -37% | [6]; at 11.0 µM 8% | [6]; at 33.0 µM 27% | [6]; at 50.0 µM 55.5% | [7]; at 1.2 µM 0% | [7]; at 3.7 µM 9% | [7]; at 11.0 µM 20% | [7]; at 33.0 µM 45% | [8]; [17] -40% | [8]; at 50.0 µM 68.2% | [9]; at 1.2 µM -6% | [9]; at 3.7 µM -2% | [9]; at 11.0 µM 5% | [9]; at 33.0 µM 18% | [9]; at 100.0 µM 54% | [10]; [17] -59% | [10]; [18] 16% | [10]; at 50.0 µM 0.1% | [11]; at 1.2 µM -2% | [11]; at 3.7 µM -2% | [11]; [17] -51% | [11]; at 11.0 µM 14% | [11]; at 33.0 µM 39% | [11]; at 50.0 µM 69% | [12]; at 1.2 µM 0% | [12]; at 3.7 µM 1% | [12]; at 11.0 µM 3% | [12]; at 33.0 µM 33% | [13]; at 1.2 µM 7% | [13]; at 3.7 µM 0% | [13]; at 11.0 µM 14% | [13]; at 33.0 µM 51% | [14]; at 1.2 µM -2% | [14]; at 3.7 µM 13% | [14]; at 11.0 µM 36% | [15]; [17] -71% | [16]; at 1.2 µM 14% | [16]; at 3.7 µM 32% | [16]; at 11.0 µM 67%
